Test results from PubChem BioAssay AID588591 (National Center for Advancing Translational Sciences (NCATS), 2011).
The campaign covered roughly 390,000 compounds. About 4,700 (1.2%) were called active. Inconclusive results (about 4%) are left out. Calls follow the shape of the dose curve; as a rule, active = well fitted inhibition curve with a large enough effect; inconclusive = small, poorly fitted or top-dose-only effect, or another doubt; inactive = no such curve, though single readings can be large or run the other way. The entries come from a sample that favours actives as a whole. Entries that show only a call come without a potency.

Each compound was assayed against DNA polymerase eta (Homo sapiens) (UniProt Q9Y253) (assay: qHTS for Inhibitors of Polymerase Eta). Conditions: recombinant Pol eta, fluorescent DNA replication assay; series mostly up to 114 µM.
Chain of DNA polymerase eta (Homo sapiens) (Q9Y253 whole entry, looked up): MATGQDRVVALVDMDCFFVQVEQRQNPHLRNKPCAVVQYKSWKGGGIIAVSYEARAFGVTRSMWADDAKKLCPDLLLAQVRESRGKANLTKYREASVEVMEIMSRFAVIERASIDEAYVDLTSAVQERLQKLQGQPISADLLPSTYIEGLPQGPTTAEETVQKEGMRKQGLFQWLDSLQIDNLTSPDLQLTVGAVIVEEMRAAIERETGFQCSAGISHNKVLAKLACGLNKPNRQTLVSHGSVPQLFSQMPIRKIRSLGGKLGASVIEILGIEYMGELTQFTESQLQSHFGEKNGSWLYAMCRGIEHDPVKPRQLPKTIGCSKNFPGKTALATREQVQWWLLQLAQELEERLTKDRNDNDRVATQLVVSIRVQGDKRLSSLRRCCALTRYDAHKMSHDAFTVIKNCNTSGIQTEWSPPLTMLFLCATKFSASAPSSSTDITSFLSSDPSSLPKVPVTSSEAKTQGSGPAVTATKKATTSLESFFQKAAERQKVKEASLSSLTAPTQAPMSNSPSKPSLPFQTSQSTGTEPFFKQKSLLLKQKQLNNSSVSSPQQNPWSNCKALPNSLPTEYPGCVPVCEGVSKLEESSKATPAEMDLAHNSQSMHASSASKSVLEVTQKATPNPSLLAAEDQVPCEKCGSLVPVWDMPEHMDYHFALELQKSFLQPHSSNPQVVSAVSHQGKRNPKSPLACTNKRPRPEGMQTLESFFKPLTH
How it was run: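 Pol eta at 10 nM preincubated with compounds 15 min at room temperature; reaction started with fluorescent substrate (50 nM final) and read kinetically at 0 and 10 min.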
Potency is read from the fitted curve at half-maximal effect.

Row | Structure (SMILES) | Potency
1 | COc1cccc(N2CC(NC(=O)/C=C\c3ccccc3)CC2=O)c1 (stereo not drawn) | inactive
2 | Cc1csc(SCC(=O)Nc2sccc2C#N)n1 | 79.4 µM (active)
3 | COCCNc1ncnc2c1c(-c1ccccc1)cn2-c1ccc(C)c(Cl)c1 | inactive
4 | CC(C)NC(=O)/C(C#N)=C\c1ccc(N(C)C)c(Br)c1 | inactive
5 | CCOC(=O)Cc1csc(NC(=O)COc2ccc3c(C)cc(=O)oc3c2)n1 | 31.6 µM (active)
6 | CCCNC(=O)C1CCN(c2nc3ccc(C)cc3[nH]2)CC1 | inactive
7 | CCCCC12CN3CC(C)(CN(C1)C3c1ccc(O)c(OC)c1)C2=O (stereo not drawn) | inactive
8 | CSC1=N/C(=C\C=C\c2cccs2)C(=O)S1 | 17.8 µM (active)
9 | Cc1ccc(/C=C(\C#N)C(=O)Nc2cc(C)ccc2C)cc1 | inactive
10 | Oc1ccccc1-c1nc(/C=C/c2ccc(F)cc2)no1 | inactive
11 | O=C(O)c1cc(S(=O)(=O)Nc2ccc3cn[nH]c3c2)ccc1Br | 50.1 µM (active)
12 | COc1cc2nc(SCc3ccc(F)cc3)n3nc(CCn4c(C)nc5ccccc54)nc3c2cc1OC | inactive
13 | COc1ccc2[nH]c3c(C)c4cc[n+](C)cc4c(C)c3c2c1 | 1.12 µM (active)
14 | CCOc1ccc(N(C)S(=O)(=O)c2cc(-c3cnc(C)o3)ccc2OC)cc1 | inactive
15 | CN1C(=O)/C(=C/c2ccco2)SC1=Nc1cccc(C(=O)O)c1 | 35.5 µM (active)
16 | O=C(c1cnn(-c2ccc(F)cc2)c1-n1cccc1)N1CCN(c2ccc(F)cc2)CC1 | inactive
17 | CCOC(=O)C1Nc2ccc(C(F)(F)F)cc2C2C=CCC12 (stereo not drawn) | 79.4 µM (active)
18 | CC(=O)c1ccc(N2CCN(C3C(=O)c4ccccc4N3C(C)=O)CC2)cc1 (stereo not drawn) | inactive
19 | Cc1ccc(NS(=O)(=O)c2ccc3c(c2)n(C)c(=O)c(=O)n3C)c(C)c1 | inactive
20 | Cc1cccc(N2CCN(C(=O)CCSCc3ccccc3F)CC2)c1C | inactive

Row | Structure (SMILES) | Potency
21 | CCc1ccccc1N1C(=O)CN(S(=O)(=O)CC)CC1(C)C(=O)NC1CCCCC1 (stereo not drawn) | inactive
22 | COc1ccc(-c2nc3ccc(C(=O)NCc4ccc(C)cc4)cc3nc2-c2ccc(OC)cc2)cc1 | inactive
23 | COc1ccc(Cn2c(=O)c3oc4ccccc4c3n(CC(=O)Nc3ccc(F)cc3F)c2=O)cc1 | inactive
24 | Cc1cccc(C(=O)N2c3nc(-c4ccco4)nn3C3(CCCCC3)[C@@H]3CCCC[C@@H]32)c1 | inactive
25 | CC(=O)c1ccc(NC(=O)CSc2nc(-c3ccccc3F)nc3c2c(=O)n(C)c(=O)n3C)cc1 | inactive
26 | COc1ccccc1-c1nnc(C2CCN(C(=O)c3ccc(Cl)cc3)CC2)o1 | inactive
27 | CCOC(=O)C1CCC(CN(Cc2ccc(OC)cc2)S(=O)(=O)c2ccc(F)c(C(=O)Nc3cc(C)ccc3C)c2)CC1 (stereo not drawn) | inactive
28 | COc1ccccc1C(=O)NC(=O)COC(=O)c1ccco1 | inactive
29 | Cc1nn(Cc2ccc(F)cc2)c(C)c1NC(=O)c1cc(CC(C)C)on1 | inactive
30 | CCOc1ccccc1NC(=O)Cn1c(=O)n(Cc2ccccc2)c(=O)c2c(C)c(C(=O)N(C)C)sc21 | inactive
31 | Cc1c(CC(=O)N2CCN(C(=O)C3COc4ccccc4O3)CC2)c(=O)oc2c(O)c(O)ccc12 (stereo not drawn) | 2 µM (active)
32 | CN(CCOc1ccccc1)Cc1nc2cc(Cl)ccc2c(=O)[nH]1 | inactive
33 | CC1=C(C(=O)OCc2ccc(C)cc2)C(c2c(Cl)cccc2Cl)CC(=O)N1 (stereo not drawn) | inactive
34 | Cc1cc2nc(-c3ccc(NC(=O)c4cc5ccccc5o4)cc3)oc2cc1C | inactive
35 | O=C1/C(=C\c2ccc([N+](=O)[O-])cc2)CS(=O)(=O)C/C1=C/c1ccc([N+](=O)[O-])cc1 | 15.8 µM (active)
36 | COc1ccc(-c2ccnc(SCC(=O)N3CCOCC3)n2)cc1 | inactive
37 | CC(N)=NCc1cccc(CN)c1 | inactive
38 | COc1ccc(S(=O)(=O)Nc2cc3c(C(=O)OC(C)C)c(C)oc3c3ccccc23)cc1 | inactive
39 | O=C1C(Cl)=C(Oc2ccccc2)C(=O)c2ccccc21 | 7.94 µM (active)
40 | COc1ccc(CNC(=O)CSc2n[nH]c(-c3ccc(F)cc3)n2)cc1 | inactive

Row | Structure (SMILES) | Potency
41 | CCCCCCc1cc2cc(-c3nnc(-c4ccccc4)o3)c(=O)oc2cc1O | 39.8 µM (active)
42 | O=C(NC1=CC(=O)c2ccccc2C1=O)c1ccccc1 | 89.1 µM (active)
43 | Cc1cc(C)c2nc(-c3cccnc3)cc(C(=O)Nc3ccc(S(=O)(=O)Nc4onc(C)c4C)cc3)c2c1 | 44.7 µM (active)
44 | O=C(NCCCO)C(=O)Nc1c2c(nn1-c1ccc(F)cc1)CSC2 | inactive
45 | Cc1ccc(S(=O)(=O)c2c(Nc3cccc(Cl)c3)sc(C(=O)c3ccc4c(c3)OCO4)c2N)cc1 | inactive
46 | CCOC(=O)c1cc2c(=O)n3ccccc3nc2n(Cc2ccco2)c1=NC(=O)c1ccc(F)cc1 | inactive
47 | O=C(Nc1cc(C(F)(F)F)ccc1Cl)c1nc2ccccc2nc1N1CCCCC1 | inactive
48 | CCN(CC)S(=O)(=O)c1ccc(C(=O)N=c2sc3cccc(OC)c3n2C)cc1 | inactive
49 | Cc1csc2nc(COc3ccc(NC(=O)COc4ccccc4)cc3)cc(=O)n12 | inactive
50 | Cc1ccc(OCC(=O)Nc2ccc3oc(=O)ccc3c2)cc1C | inactive
51 | COc1cc(OC)c(NC(=O)c2cc(S(=O)(=O)N3CCCC3)cn2C)cc1Cl | inactive
52 | Cc1ccc(Cl)cc1NC(=O)Cc1ccc(-n2c(C)nc3cccnc32)cc1 | inactive
53 | CN(c1ccccc1)S(=O)(=O)c1ccc(Cl)c(C(=O)OCC(=O)N2CCOCC2)c1 | inactive
54 | CCNC(=O)c1sccc1-n1cccc1 | inactive
55 | Cc1cc(C)c2oc(C(=O)Nc3ccc(S(=O)(=O)N(C)c4ccccc4)cc3)cc(=O)c2c1 | inactive
56 | Cc1cc(C)n2nc(SCC(=O)NC(=O)NCc3ccco3)nc2n1 | inactive
57 | CCOC(=O)c1c(S(=O)(=O)N2CCCC(C(=O)NCc3cccc(C)c3)C2)c(C)n(C)c1C (stereo not drawn) | inactive
58 | Cc1ccc(NC(=O)Cn2cnc3nc4c(cc3c2=O)CCCC4)cc1Cl | inactive
